High-throughput results from PubChem BioAssay.
Pol eta inh-1: DNA polymerase eta (human) inhibition; Q9Y253; recombinant Pol eta, fluorescent DNA replication assay; Potency, µM (top dose mostly 114 µM), for the others: at the highest dose activity change, negative = inhibition, most hits filed as inhibitors; 390,000 compounds, 1.2% hits; AID 588591; note: % is set by controls: 0 for no effect and ±100 for the full control effect
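Fluorescent replication assay: 50 nM final substrate added after a 15 min room-temperature compound preincubation with 10 nM enzyme. Signal taken at 0 min and again at 10 min.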
Pol kappa inh-1: blocks human DNA polymerase kappa activity. purified Pol kappa, fluorescent DNA synthesis assay, 10 min. AID 588579. Q9UBT6. Potency, µM (highest dose often 107 µM), for inactives: at the highest dose activity, negative = inhibition, most hits filed as inhibitors. 400,000 compounds, 0.53% hits; note: % is set by controls: 0 for no effect and ±100 for the full control effect
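Inhibition of 10 nM Pol kappa is measured by a fluorescent read-out at 0 and 10 min following addition of 50 nM substrate (final), with a 15-min room-temperature compound preincubation.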
FEN1 inh-1: inhibitors of human flap endonuclease 1 | P39748 | Recombinant FEN1 flap cleavage, fluorescence, 15 min | Potency, µM (highest dose often 114 µM), inactives show at the highest dose activity change, negative = inhibition, actives largely listed as inhibitors | 390,000 compounds, 0.35% hits | AID 588795; note: % is set by controls: 0 for no effect and ±100 for the full control effect; nearly all actives have a fitted effect of over 65% in size
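Potency values derive from four-parameter Hill fits of normalized qHTS data. The reaction used 10 nM FEN1 preincubated 15 min at room temperature with compound, then 50 nM DNA substrate, read at 0 and 15 min.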
Pol beta inh: DNA polymerase beta (human) inhibition | P06746 | Pol beta primer extension/strand displacement, fluorescence kinetic | Potency, µM (top dose mostly 114 µM), without a hit: at the top dose activity change, negative = inhibition, hits mostly inhibitors | 340,000 compounds, 1.3% hits | AID 485314; note: % is set by controls: 0 for no effect and ±100 for the full control effect
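Curves were derived by four-parameter Hill fits of normalized qHTS data. The kinetic fluorescent primer-extension read was taken at 0 and 10 min after 50 nM substrate, following a 15 min room-temperature preincubation of 10 nM enzyme with compounds.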
Pol iota inh: DNA polymerase iota (human) inhibition; Q9UNA4; Pol iota fluorescent replication assay, 10 min; Potency, µM (titrated, usually from 115 µM), inactives show top-dose activity, negative = inhibition, actives largely listed as inhibitors; 390,000 compounds, 1% hits; AID 588590
Target sequence (Q9UNA4 whole entry, looked up): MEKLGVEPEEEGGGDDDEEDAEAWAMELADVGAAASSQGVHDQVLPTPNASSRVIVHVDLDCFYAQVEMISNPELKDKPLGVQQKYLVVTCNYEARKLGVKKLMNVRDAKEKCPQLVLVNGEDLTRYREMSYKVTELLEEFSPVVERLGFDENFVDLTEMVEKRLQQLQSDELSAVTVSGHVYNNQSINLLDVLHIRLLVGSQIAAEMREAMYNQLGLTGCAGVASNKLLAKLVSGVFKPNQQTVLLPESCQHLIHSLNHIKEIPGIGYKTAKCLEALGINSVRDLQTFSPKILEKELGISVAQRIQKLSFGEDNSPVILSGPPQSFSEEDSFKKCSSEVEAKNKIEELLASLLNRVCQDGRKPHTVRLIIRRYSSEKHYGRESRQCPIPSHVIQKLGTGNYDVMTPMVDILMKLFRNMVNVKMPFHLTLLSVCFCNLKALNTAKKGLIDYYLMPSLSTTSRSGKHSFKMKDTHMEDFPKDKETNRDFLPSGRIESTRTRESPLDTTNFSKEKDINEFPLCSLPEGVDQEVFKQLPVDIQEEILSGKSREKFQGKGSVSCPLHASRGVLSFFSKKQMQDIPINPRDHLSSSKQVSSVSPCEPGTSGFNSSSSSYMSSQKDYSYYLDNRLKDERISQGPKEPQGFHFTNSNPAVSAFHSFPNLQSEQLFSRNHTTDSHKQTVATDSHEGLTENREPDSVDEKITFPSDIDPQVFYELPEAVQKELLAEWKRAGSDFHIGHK
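Fluorescent replication assay read twice, at 0 min and 10 min after adding 50 nM (final) substrate. Enzyme (10 nM) and compounds were first incubated 15 min at room temperature; enzyme-free buffer wells were negative controls.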
WRN inhibitor: blocks human WRN helicase; WRN helicase unwinding, fluorescent forked duplex, kinetic; Potency, µM (series often up to 114 µM), inactives show at the highest dose activity change, negative = inhibition, most hits filed as inhibitors; 360,000 compounds, 0.46% hits; AID 651768; note: % is set by controls: 0 for no effect and ±100 for the full control effect; nearly all actives have a fitted effect of over 55% in size
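WRN at 20 nM final preincubated with compound 15 min at room temperature; reaction started with 100 nM fluorophore/quencher forked duplex oligonucleotide and 2 mM ATP final. Unwinding followed kinetically by red fluorescence (ex 525, em 598 nm).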
TbPGK inh: TbPGK inhibition, hit validation | shares compounds with Pol kappa inh-1 | TbPGK coupled GAPDH assay, Kinase-Glo luminescence | Potency, µM (series often up to 57.5 µM), without a hit: at the top dose activity change, negative = inhibition, hits mostly inhibitors | 500 compounds, 79% hits | AID 686980; note: % is set by controls: 0 for no effect and ±100 for the full control effect; nearly all actives have a fitted effect of over 65% in size
Pol iota confirm: Confirm cherry-picked inhibitors of human polymerase iota. shares compounds with Pol kappa inh-1. Pol iota primer extension, TAMRA/BHQ fluorescence. Potency, µM, usual class: inhibitors. 1,500 compounds, 77% hits. AID 720496
Pol kappa inh-2: confirmation of human DNA polymerase kappa inhibitors | shares compounds with Pol eta inh-1 | purified Pol-kappa, fluorescent strand-displacement substrate | Potency, µM, usual class: inhibitors | 920 compounds, 76% hits
Pol eta inh-2: Pol eta (human) inhibition, cherry-pick confirmation; shares compounds with Pol eta inh-1; Pol eta primer extension, TAMRA/BHQ fluorescence, 10 min; Potency, µM, actives largely listed as inhibitors; 2,600 compounds, 64% hits; AID 720502
FEN1 inh-2: FEN1 inhibition, cherry-pick retest; shares compounds with FEN1 inh-1; FEN1 flap cleavage, TAMRA/BHQ2 fluorogenic DNA substrate; Potency, µM, actives largely listed as inhibitors; 880 compounds, 79% hits; note: nearly all actives have a fitted effect of over 60% in size
* = called active by the depositor; ? = inconclusive; · = no result shown; [ ] = dose if it differs, or a comment. Rows were chosen to be rich in hits. Some 2.4% of all compounds tested hit in one or more screens of this group. Calls come from the whole dose curve; as a rule, active = well fitted curve in the direction sought with a large enough effect; inconclusive = small, poorly fitted or top-dose-only effect, or another doubt; inactive = no such curve, though single readings can be large; an effect the other way counts as inactive or inconclusive. Potency is the fitted concentration of half-maximal effect.

SMILES	Pol eta inh-1	Pol kappa inh-1	FEN1 inh-1	Pol beta inh	Pol iota inh	WRN inhibitor	Pol iota confirm	Pol eta inh-2	FEN1 inh-2	others
Cc1ccc(C(=O)Nc2nnc(CC(=O)N/N=C/c3ccc(O)c(O)c3)s2)cc1	3.5µM*	?	11µM*	3.5µM*	?	20µM*	9.5*	17*	38*	TbPGK inh=4.1µM*
O=C(O)C1OC(Oc2cc3oc(-c4ccccc4)cc(=O)c3c(O)c2O)C(O)C(O)C1O (centres undefined)	-16%	79µM*	50µM*	50µM*	10µM*	6%	21*	·	34*
CCOc1ccc(CCNC(=O)C(CC)n2nc(C)c3c(C)n(-c4ccccc4)nc3c2=O)cc1 (centres undefined)	-2%	8%	14%	7%	2%	·	·	·	·
O=C(O)c1ccc(-n2cccc2/C=C2/NC(=O)N(c3cccc(Cl)c3)C2=O)cc1	3.5µM*	16µM*	40µM*	2.2µM*	2µM*	?	3.4*	9.5*	67*	TbPGK inh=5.8µM*
Oc1ccc(/C=N/N=C(c2ccccc2)c2ccccc2)c(O)c1O	3.2µM*	?	?	2.8µM*	?	6.7µM*	11*	43*	48*
O=C(O)c1cc(O)c2c(c1)[C@@H]([C@H]1c3cc(C(=O)O)cc(O)c3C(=O)c3c(O[C@@H]4O[C@H](CO)[C@@H](O)[C@H](O)[C@H]4O)cccc31)c1cccc(OC3O[C@H](CO)[C@@H](O)[C@H](O)[C@H]3O)c1C2=O (some centres undefined)	-100%	-97%	?	·	-107%	1.1µM*	3*	6*	30*	TbPGK inh=2.6µM*;Pol kappa inh-2=2.7*
Oc1ccc(C[C@H]2CNCCN2CCc2cccc3ccccc23)cc1	-10%	-14%	-19%	·	?	4%	·	·	·	TbPGK inh=?
N#C/C(=C(/O)COc1ccccc1)c1nc2ccccc2s1	-8%	0%	2%	45%	16%	-3%	·	·	·
Cc1nc2ccccc2n1CCc1nc2c3ccccc3nc(SCc3ccc(F)cc3)n2n1	-13%	-14%[60.1 µM]	20%	1%	-16%	·	·	·	·
OC(C[n+]1c(Cl)ccc2ccccc21)c1ccccc1 (centres undefined)	·	2%	13%	·	?	·	·	·	·
CSc1nc(-c2ccccc2)c(C#N)c(=O)[nH]1	-20%	-1%	-1%	10%	-22%	6%	·	·	·
CC1(C)CC(N=c2cc(-c3ccccc3)oc3ccc(Cl)cc23)CC(C)(C)N1	?	?	28µM*	4µM*	?	-31%	19*	·	19*
O=C(O)c1cn(C2CC2)c2cc(N3CCN(S(=O)(=O)c4ccc5c(c4)OCCO5)CC3)c(F)cc2c1=O	79µM*	-4%	?	-8%	-23%	79µM*	27*	·	43*
COc1cccc(-n2c(SCc3cc(=O)oc4cc(O)c(O)cc34)nc3ccccc3c2=O)c1	3.2µM*	32µM*	50µM*	3.2µM*	7.9µM*	28µM*	7.5*	12*	27*
